In the first test the target is SQRDL. Nature of the test: pooled miR-30 sensor sort-seq; sequence = guide strand. Conditions: shRNA.
Consider TTTGGCACCAGCACCCACCAGT, for which the sensor-assay potency score (higher = more potent) is -0.354.

TTTAATCTTCTCATAGTCCAGC returned a sensor-assay potency score (higher = more potent) of 0.0208.

As for TTGGTCACCATTACCCATCAAG, the sensor-assay potency score (higher = more potent) is -1.14.

Sequence ATAATTACAGAAATTGTCCTAT showed a sensor-assay potency score (higher = more potent) of 0.475.

On to AATCTTCTCATAGTCCAGCTGG, for which the sensor-assay potency score (higher = more potent) was -0.573.

TTCTTTATCCACATCCACCCAA: the sensor-assay potency score (higher = more potent) was -0.645.

TTTCATATGAAATCACTTGGGT came in with a sensor-assay potency score (higher = more potent) of 0.204.

The sequence ATAGGTTCCAAGTCCTTCGTGC returned a sensor-assay potency score (higher = more potent) of 0.618.

Take TAACTGAATAATTCGACCCTAT: the sensor-assay potency score (higher = more potent) was -0.071.

Take TTTCTTGTAGTTAACAGTGAGG: the sensor-assay potency score (higher = more potent) was -0.847.

Regarding TTAACTGAATAATTCGACCCTA, the sensor-assay potency score (higher = more potent) came out at 0.0839.

For another test, the target named is SRCAP. Described as above. The following applies: shRNA.
With TTCACCACCACCACTGTCCGGC, the sensor-assay potency score (higher = more potent) was determined as 0.285.

TTCCACTTGCTCTTCTGCCTGT gave a sensor-assay potency score (higher = more potent) of 0.497.

Regarding TTGCTTGAATTGCACCACCTTC, the sensor-assay potency score (higher = more potent) was -1.29.

Turning to TAGAGGACACAGGACTAGCAAG, the sensor-assay potency score (higher = more potent) was -1.62.

Take AACTCTAGTAGATCCATCCAGG: the sensor-assay potency score (higher = more potent) is -0.807.

For TATAGTATCCTCTTCATCCTCC, the sensor-assay potency score (higher = more potent) turned out to be 0.687.

In turn, TCAACATCCACCTTAACTCGGC had a sensor-assay potency score (higher = more potent) of 0.0488.

Regarding TAGACCTTCATTATACTCTTGG, the sensor-assay potency score (higher = more potent) worked out at 0.352.

TTAATGACAATGTCTGAGTTGG: the sensor-assay potency score (higher = more potent) is 0.105.

TTTATCTCCAACACCTGAGGGG registered a sensor-assay potency score (higher = more potent) of 0.481.

Consider TTGTTCTTCAACTTCAATCGTT, for which the sensor-assay potency score (higher = more potent) is 0.0088.

In the case of TGTTCTTCAACTTCAATCGTTT, the sensor-assay potency score (higher = more potent) is -0.243.
Note: reference of the scale not given here.
